According to the supplement of paper PMC10849652:
Targets with a hit are over-represented here; the source holds about 8,800 in all. About 0.5% of all pairs of compound and target were hits.

Legend:
Assay in all cases: log2 fold change, soluble protein after heating vs DMSO (PISA); higher = thermal stabilisation; K562 lysate, 10 uM; active = over 0.2 and 3.5 SD of the protein, either way, in both replicates (recomputed)
[1] = compound: C#Cc1cccc(Nc2ncnc3cc(OCCOC)c(OCCOC)cc23)c1 [erlotinib]
Procedure, shortened: (§1)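 Following dounce homogenisation of K562 pellets in PBS pH 7.4 with 1 mM MgCl2, crude extract at 1 mg/mL protein was incubated for 30 min with 10 μM compound. Aliquots were then heated for 3 min over 48°C-58°C and pooled, NP-40 was added to 0.5% at 4°C, and soluble protein was recovered as the supernatant at 21,000xg for 90 min. Channel-sum-equalised TMTpro 16plex LC-MS/MS quantified this protein. Each value, from duplicates, is a log-two fold change in thermal stability relative to solvent controls.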

[2] = compound: C/C(=N\NC(=O)C1=CC(=CC=C1)S(=O)(=O)N2CCOCC2)/C3=C(C=CC(=C3)Cl)O
Procedure, shortened: as §1

[3] = compound: C1=CC(=CC=C1C2=NC3=C(N2)C=C(C=C3)C(=O)N)OC4=CC=C(C=C4)Cl
Procedure, shortened: as §1

[4] = compound: C1=CC2=C(C=CC(=C2)/C=C\3/C(=O)NC(=NCC4=CC=CS4)S3)N=C1
Procedure, shortened: as §1

[5] = compound: C1=CC2=NC=CN=C2C=C1/C=C/3\C(=O)NC(=O)S3
Procedure, shortened: as §1

[6] = compound: C1=CC=C(C=C1)C2=NC(=C(N2)C3=CC=NC=C3)C4=CC(=C(C=C4)Cl)O
Procedure, shortened: as §1

[7] = compound: C1=CC=C2C(=C1)C3=NNC4=CC=CC(=C43)C2=O
Procedure, shortened: as §1

[8] = compound: C1CCN(C1)C(=O)NC2=CC=CC(=C2)NC3=NC=C(C(=N3)NCCC4=CN=CN4)Br
Procedure, shortened: as §1

[9] = compound: C1CN(CCC1(CC2=CC=C(C=C2)Cl)N)C3=NC=NC4=C3C=CN4
Procedure, shortened: as §1

[10] = compound: C1COCCN1CCN2C3=CC=CC=C3N=C2NC(=O)C4=CC(=CC=C4)[N+](=O)[O-] [IRAK-1-4 Inhibitor I]
Procedure, shortened: as §1

Measured: log2 fold change

TUBGCP2 isoform 4 (UniProt Q9BSJ2)
inactive: [1] 0.036 | [2] -0.048 | [3] 0.012 | [4] 0.025 | [5] 0.014 | [6] -0.005 | [7] -0.029 | [8] -0.014 | [9] 0.004 | [10] -0.041

TOPBP1 (UniProt Q92547)
inactive: [1] 0.004 | [2] -0.056 | [3] -0.034 | [4] 0.018 | [5] 0.002 | [6] 0.003 | [7] -0.009 | [8] -0.134 | [9] 0.072 | [10] -0.006

TRAPPC10 (UniProt P48553)
inactive: [1] 0.066 | [2] 0.031 | [3] 0.027 | [4] 0.045 | [5] 0.018 | [6] 0.004 | [7] -0.058 | [8] 0.057 | [9] 0.005 | [10] 0.013

TMEM70 (UniProt Q9BUB7)
inactive: [1] -0.018 | [2] -0.003 | [3] -0.106 | [4] 0.03 | [5] 0.038 | [6] -0.073 | [7] 0.011 | [8] 0.006 | [9] -0.028 | [10] 0.086

TMEM164 (UniProt Q5U3C3)
inactive: [1] 0.067 | [2] -0.141 | [3] -0.009 | [4] -0.093 | [5] 0.104 | [6] -0.056 | [7] -0.211 | [8] -0.057 | [9] 0.153 | [10] 0.094

UBL5 (UniProt Q9BZL1)
UniProt Q9BZL1, sequence (Q9BZL1 whole entry, looked up): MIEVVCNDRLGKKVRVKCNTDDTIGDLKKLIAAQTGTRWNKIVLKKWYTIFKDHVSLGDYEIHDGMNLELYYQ
inactive: [1] 0 | [2] 0.002 | [3] -0.02 | [4] 0.011 | [5] -0.079 | [6] 0 | [7] 0.049 | [8] 0.029 | [9] 0.004 | [10] -0.062

TPX2 (UniProt Q9ULW0)
inactive: [1] -0.014 | [2] -0.008 | [3] 0.032 | [4] -0.022 | [5] -0.013 | [6] 0.019 | [7] 0.001 | [8] -0.005 | [9] -0.026 | [10] 0.006

UBE2L6 (UniProt O14933)
UniProt O14933, sequence (O14933 whole entry, looked up): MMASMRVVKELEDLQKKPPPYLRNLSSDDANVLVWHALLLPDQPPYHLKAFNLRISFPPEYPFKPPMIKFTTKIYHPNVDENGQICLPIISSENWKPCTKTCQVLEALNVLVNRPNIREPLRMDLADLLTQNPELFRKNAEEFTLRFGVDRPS
inactive: [1] 0.062 | [2] -0.03 | [3] 0.007 | [4] -0.003 | [5] -0.065 | [6] -0.001 | [7] 0.023 | [8] -0.014 | [9] 0.144 | [10] 0.047

TNPO3 (UniProt Q9Y5L0)
inactive: [1] 0.022 | [2] 0.001 | [3] -0.019 | [4] -0.018 | [5] 0.019 | [6] -0.008 | [7] 0 | [8] 0.018 | [9] 0.017 | [10] 0.021

TUT4 (UniProt Q5TAX3)
inactive: [1] -0.009 | [2] -0.048 | [3] -0.014 | [4] -0.062 | [5] -0.054 | [6] -0.004 | [7] -0.021 | [8] -0.029 | [9] 0.019 | [10] 0.023

TIMM44 (UniProt O43615)
inactive: [1] -0.019 | [2] -0.02 | [3] -0.008 | [4] -0.019 | [5] 0.041 | [6] -0.012 | [7] 0.03 | [8] -0.019 | [9] 0.004 | [10] -0.011

TFAP4 (UniProt Q01664)
UniProt Q01664, sequence (Q01664 whole entry, looked up): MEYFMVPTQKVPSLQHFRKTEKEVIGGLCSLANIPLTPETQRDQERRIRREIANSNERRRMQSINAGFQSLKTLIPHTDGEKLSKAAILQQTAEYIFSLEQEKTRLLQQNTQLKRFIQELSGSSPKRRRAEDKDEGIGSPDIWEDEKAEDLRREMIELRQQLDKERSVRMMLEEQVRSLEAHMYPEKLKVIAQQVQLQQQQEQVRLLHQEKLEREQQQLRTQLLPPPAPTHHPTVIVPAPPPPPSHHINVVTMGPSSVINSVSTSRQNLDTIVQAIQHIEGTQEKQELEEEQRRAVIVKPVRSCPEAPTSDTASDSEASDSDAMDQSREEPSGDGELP
inactive: [1] -0.063 | [2] -0.042 | [3] 0.017 | [4] -0.025 | [5] 0.018 | [6] -0.09 | [7] 0.055 | [8] 0.135 | [9] -0.016 | [10] -0.061

TRIM65 (UniProt Q6PJ69)
UniProt Q6PJ69, sequence (Q6PJ69 whole entry, looked up): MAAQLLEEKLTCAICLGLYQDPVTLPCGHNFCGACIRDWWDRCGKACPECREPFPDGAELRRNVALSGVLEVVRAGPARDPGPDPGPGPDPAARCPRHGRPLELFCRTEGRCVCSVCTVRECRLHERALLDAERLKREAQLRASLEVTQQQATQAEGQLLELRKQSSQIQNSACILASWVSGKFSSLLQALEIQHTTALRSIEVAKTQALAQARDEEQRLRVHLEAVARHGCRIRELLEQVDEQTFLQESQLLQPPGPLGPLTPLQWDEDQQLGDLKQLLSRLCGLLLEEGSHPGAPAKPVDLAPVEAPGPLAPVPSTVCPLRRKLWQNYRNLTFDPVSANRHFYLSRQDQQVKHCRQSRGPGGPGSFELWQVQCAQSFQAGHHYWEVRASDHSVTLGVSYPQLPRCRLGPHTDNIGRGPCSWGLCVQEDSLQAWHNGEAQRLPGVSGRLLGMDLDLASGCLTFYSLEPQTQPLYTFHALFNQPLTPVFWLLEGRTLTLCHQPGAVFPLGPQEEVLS
inactive: [1] 0.047 | [2] -0.072 | [3] -0.008 | [4] 0.021 | [5] -0.005 | [6] -0.044 | [7] -0.054 | [8] 0.026 | [9] 0.007 | [10] -0.025

TTC12 isoform 2 (UniProt Q9H892)
UniProt Q9H892, sequence (Q9H892 whole entry, looked up): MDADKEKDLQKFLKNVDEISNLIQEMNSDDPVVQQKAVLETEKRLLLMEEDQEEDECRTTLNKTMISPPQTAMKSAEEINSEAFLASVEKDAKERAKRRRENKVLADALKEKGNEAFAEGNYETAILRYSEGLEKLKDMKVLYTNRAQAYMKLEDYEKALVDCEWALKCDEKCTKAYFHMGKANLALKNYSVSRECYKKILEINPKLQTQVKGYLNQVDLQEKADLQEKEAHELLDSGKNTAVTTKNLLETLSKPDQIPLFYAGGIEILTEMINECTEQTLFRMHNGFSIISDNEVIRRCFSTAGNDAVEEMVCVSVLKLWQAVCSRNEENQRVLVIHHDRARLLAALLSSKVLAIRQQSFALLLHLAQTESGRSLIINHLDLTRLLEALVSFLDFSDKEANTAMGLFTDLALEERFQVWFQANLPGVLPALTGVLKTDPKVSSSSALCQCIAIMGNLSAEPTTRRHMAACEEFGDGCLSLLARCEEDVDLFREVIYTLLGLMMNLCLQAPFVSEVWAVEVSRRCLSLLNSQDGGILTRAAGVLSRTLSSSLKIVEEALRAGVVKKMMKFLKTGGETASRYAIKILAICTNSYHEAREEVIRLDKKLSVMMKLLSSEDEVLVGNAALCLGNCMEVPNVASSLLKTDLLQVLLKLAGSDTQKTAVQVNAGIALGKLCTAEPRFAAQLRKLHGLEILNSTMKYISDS
inactive: [1] 0.066 | [2] -0.051 | [3] 0.055 | [4] 0.007 | [5] -0.081 | [6] -0.037 | [7] -0.019 | [8] -0.006 | [9] 0.034 | [10] 0.231

TYMS (UniProt P04818)
inactive: [1] 0.016 | [2] 0.041 | [3] 0.011 | [4] -0.032 | [5] 0.032 | [6] -0.026 | [7] 0.019 | [8] 0.035 | [9] -0.004 | [10] -0.008

UBE2D1 (UniProt P51668)
UniProt P51668, sequence (P51668 whole entry, looked up): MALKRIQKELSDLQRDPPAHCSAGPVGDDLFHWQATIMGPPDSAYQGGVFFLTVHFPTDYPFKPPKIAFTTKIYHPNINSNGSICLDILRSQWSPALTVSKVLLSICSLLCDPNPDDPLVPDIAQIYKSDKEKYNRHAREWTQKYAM
inactive: [1] -0.043 | [2] 0.008 | [3] 0.072 | [4] -0.007 | [5] -0.032 | [6] 0.008 | [7] -0.006 | [8] -0.042 | [9] 0.015 | [10] -0.038

TPST2 (UniProt O60704)
inactive: [1] -0.064 | [2] -0.062 | [3] 0.042 | [4] 0.049 | [5] -0.002 | [6] -0.016 | [7] -0.06 | [8] 0.015 | [9] 0.032 | [10] -0.038

TSFM (UniProt P43897)
inactive: [1] -0.013 | [2] 0.009 | [3] -0.035 | [4] -0.003 | [5] -0.002 | [6] 0.017 | [7] -0.063 | [8] 0.024 | [9] 0.034 | [10] -0.024

TP53RK (UniProt Q96S44)
inactive: [1] -0.005 | [2] 0.025 | [3] 0.038 | [6] -0.03 | [7] 0.042 | [8] 0.014 | [9] -0.022 | [10] -0.008
active: [4] -0.24 | [5] -0.37

THADA (UniProt Q6YHU6)
inactive: [1] 0.059 | [2] -0.003 | [3] 0 | [4] 0.004 | [5] -0.011 | [6] -0.004 | [7] -0.017 | [8] -0.024 | [9] 0.017 | [10] -0.017

UBR3 isoform 4 (UniProt Q6ZT12)
inactive: [1] 0.016 | [2] 0.044 | [3] 0.016 | [4] 0.027 | [5] 0.005 | [6] 0.005 | [7] -0.07 | [8] -0.063 | [9] 0.032 | [10] -0.007

TROAP (UniProt Q12815)
UniProt Q12815, sequence (Q12815 whole entry, looked up): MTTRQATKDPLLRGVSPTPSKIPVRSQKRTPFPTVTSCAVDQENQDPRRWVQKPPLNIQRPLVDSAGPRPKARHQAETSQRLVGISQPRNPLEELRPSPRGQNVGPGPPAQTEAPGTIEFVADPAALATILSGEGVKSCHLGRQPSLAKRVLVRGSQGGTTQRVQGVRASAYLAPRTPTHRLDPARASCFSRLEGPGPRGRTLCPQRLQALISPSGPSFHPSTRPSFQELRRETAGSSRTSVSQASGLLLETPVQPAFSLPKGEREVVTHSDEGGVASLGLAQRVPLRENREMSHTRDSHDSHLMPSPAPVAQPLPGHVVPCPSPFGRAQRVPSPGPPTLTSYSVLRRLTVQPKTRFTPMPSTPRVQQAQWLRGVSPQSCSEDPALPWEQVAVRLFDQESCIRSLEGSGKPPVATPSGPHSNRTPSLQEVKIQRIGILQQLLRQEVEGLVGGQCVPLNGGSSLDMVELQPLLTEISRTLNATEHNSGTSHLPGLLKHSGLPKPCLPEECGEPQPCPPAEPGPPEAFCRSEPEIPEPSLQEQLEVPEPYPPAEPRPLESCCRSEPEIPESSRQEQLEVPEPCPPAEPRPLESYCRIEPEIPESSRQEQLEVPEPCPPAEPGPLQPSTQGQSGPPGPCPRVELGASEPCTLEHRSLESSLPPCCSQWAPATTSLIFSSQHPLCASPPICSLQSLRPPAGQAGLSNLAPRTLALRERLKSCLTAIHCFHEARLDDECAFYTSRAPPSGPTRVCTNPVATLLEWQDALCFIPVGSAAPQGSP
inactive: [1] -0.023 | [2] -0.02 | [3] 0.028 | [4] -0.036 | [5] -0.054 | [6] 0.017 | [7] -0.027 | [8] 0.035 | [9] 0.104 | [10] -0.011

TCAF2 (UniProt A6NFQ2)
UniProt A6NFQ2, sequence (A6NFQ2 whole entry, looked up): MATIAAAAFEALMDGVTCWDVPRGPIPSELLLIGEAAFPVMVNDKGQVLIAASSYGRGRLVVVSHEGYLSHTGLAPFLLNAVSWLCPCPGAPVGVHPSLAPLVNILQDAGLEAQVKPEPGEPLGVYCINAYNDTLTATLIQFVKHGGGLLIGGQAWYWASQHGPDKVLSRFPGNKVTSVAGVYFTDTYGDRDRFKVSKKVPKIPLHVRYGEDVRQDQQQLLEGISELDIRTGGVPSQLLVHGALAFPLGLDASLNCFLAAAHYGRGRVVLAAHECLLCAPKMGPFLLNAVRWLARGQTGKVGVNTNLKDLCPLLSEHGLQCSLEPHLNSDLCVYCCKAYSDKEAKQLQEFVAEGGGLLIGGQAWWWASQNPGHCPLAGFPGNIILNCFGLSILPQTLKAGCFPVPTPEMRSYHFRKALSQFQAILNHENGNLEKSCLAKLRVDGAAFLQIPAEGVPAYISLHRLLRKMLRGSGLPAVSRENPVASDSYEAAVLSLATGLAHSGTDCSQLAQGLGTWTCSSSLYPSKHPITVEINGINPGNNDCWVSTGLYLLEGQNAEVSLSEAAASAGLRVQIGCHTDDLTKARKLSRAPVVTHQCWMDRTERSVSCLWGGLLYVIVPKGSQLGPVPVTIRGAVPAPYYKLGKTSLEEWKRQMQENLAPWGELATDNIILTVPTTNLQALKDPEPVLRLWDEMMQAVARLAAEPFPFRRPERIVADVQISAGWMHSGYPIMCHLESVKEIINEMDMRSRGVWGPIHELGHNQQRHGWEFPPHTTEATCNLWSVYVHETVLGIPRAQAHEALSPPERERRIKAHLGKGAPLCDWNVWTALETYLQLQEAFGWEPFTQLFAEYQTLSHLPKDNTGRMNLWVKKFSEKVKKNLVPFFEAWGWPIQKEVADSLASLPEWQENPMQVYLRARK
inactive: [1] -0.006 | [2] -0.218 | [3] -0.003 | [4] -0.059 | [5] -0.038 | [6] -0.027 | [7] -0.033 | [8] -0.022 | [9] -0.047 | [10] -0.005

UFSP2 (UniProt Q9NUQ7)
UniProt Q9NUQ7, sequence (Q9NUQ7 whole entry, looked up): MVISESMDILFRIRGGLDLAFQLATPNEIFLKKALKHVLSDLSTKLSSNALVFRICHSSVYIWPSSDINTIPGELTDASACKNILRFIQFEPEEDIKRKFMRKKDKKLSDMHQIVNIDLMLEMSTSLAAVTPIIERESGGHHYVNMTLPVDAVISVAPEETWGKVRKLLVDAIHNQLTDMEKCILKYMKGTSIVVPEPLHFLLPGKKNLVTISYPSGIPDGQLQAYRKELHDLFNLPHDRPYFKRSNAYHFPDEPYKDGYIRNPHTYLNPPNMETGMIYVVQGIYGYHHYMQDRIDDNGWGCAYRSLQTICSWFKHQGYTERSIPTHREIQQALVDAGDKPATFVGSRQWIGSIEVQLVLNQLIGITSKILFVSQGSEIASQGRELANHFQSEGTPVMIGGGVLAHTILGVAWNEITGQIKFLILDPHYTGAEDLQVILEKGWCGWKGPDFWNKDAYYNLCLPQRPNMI
inactive: [1] -0.04 | [2] -0.034 | [3] 0.028 | [4] 0.098 | [5] -0.015 | [6] -0.042 | [7] -0.055 | [8] -0.026 | [9] -0.037 | [10] 0.023

TUBA3C (UniProt P0DPH7)
UniProt P0DPH7, sequence (P0DPH7 whole entry, looked up): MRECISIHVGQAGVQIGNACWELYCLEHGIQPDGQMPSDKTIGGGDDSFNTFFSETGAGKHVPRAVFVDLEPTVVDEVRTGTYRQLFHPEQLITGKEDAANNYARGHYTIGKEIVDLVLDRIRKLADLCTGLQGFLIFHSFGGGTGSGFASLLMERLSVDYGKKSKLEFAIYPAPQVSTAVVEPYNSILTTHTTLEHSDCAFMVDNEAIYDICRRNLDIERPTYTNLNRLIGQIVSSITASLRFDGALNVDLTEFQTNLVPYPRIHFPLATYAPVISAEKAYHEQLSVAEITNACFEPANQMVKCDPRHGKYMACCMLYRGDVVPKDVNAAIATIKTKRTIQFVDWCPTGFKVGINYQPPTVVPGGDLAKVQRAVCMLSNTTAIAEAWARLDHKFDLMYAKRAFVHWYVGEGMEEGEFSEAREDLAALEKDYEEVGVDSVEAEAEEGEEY
inactive: [1] 0.03 | [2] -0.605 | [3] 0.039 | [4] -0.029 | [5] 0.023 | [6] -0.023 | [7] -0.01 | [8] -0.011 | [9] 0.036 | [10] 0.037

TJP1 (UniProt G3V1L9)
inactive: [1] 0.169 | [2] 0.199 | [3] 0.087 | [4] -0.119 | [5] -0.068 | [6] 0.014 | [7] 0.063 | [10] 0.047

TRA2A (UniProt Q13595)
inactive: [1] -0.164 | [2] -0.261 | [3] -0.092 | [4] -0.03 | [5] -0.137 | [6] 0.038 | [7] -0.024 | [8] 0.083 | [9] -0.234 | [10] -0.102

TMEM263 (UniProt Q8WUH6)
inactive: [1] -0.114 | [2] -0.104 | [3] 0.273 | [4] -0.119 | [5] -0.022 | [6] -0.05 | [7] -0.012 | [8] -0.006 | [9] 0.095 | [10] 0.026

TRIP12 isoform 2 (UniProt Q14669)
inactive: [1] 0.034 | [2] 0.013 | [3] -0.014 | [4] 0.004 | [5] 0.024 | [6] -0.027 | [7] -0.02 | [8] 0.019 | [9] -0.021 | [10] -0.032

TTMP isoform 3 (UniProt Q5BVD1)
UniProt Q5BVD1, sequence (Q5BVD1 whole entry, looked up): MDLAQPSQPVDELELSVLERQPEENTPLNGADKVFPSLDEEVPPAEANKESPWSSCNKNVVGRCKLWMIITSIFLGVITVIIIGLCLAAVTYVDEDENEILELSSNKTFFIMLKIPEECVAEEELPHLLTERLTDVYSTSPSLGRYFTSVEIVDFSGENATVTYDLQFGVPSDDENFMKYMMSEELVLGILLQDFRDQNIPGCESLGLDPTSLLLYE
inactive: [1] 0.121 | [2] -0.173 | [3] -0.023 | [4] -0.106 | [5] -0.026 | [6] -0.026 | [7] -0.08 | [8] -0.05 | [9] 0.086 | [10] 0.193
